The panel holds about 83,000 compounds, 20% with a hit somewhere; the sample as a whole holds those more often.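 Interpretation: 100, growth as untreated; towards 0, rising growth inhibition; 0, no net growth; 0 to -100, cell death. Compounds scoring below 10 were considered active.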 Unmarked numbers belong to inactive results. Calls of active or inactive are those of the source.
Columns and labels:
Experiment in all cases: NCI-60 one-dose screen, 48 h (100 = growth as untreated, 0 = no growth, -100 = all killed)
Conditions in all cases: 10 µM unless noted
[1] = system: BT-549 breast
[2] = system: MDA-MB-435 melanoma
[3] = system: SW-620 colon
[4] = system: MCF7 breast
[5] = system: HCT-116 colon
[6] = system: HCC-2998 colon
[7] = system: KM12 colon

| Compound | growth [1] | growth [2] | growth [3] | growth [4] | growth [5] | growth [6] | growth [7] |
| --- | --- | --- | --- | --- | --- | --- | --- |
| CCN(CC)c1ccc(C=O)c(OCc2cn(CC(=O)Nc3ccc(Cl)cc3)nn2)c1 | 81.4% | 79.8% | 85.6% | 52.9% | 47.3% | 86.1% | 70.4% |
| COc1ccccc1/C=C/C=N/NC1=NC2C(S1)N(C)C(=O)N2C (stereo unspecified) | 67.8% | -57.1% (active) | 20.9% | 19.9% | 35.9% | 68.3% | 18.2% |
| CC(=NNc1ncnc2ccccc12)c1ccc(S(C)(=O)=O)cc1 | 105% | 106% | 104% | 87.5% | 100% | 111% | 102% |
| CS(=O)(=O)c1ccc(-n2cc(/C=C/C(=O)c3ccc(NC(=O)CO[N+](=O)[O-])cc3)c(-c3ccc(Cl)cc3)n2)cc1 | 103% | 104% | 114% | 84.4% | 103% | 93.4% | 107% |
| N/C(=N\c1nc2c(Br)cccc2s1)C(Br)Br | 29.2% | -48.2% (active) | -39.2% (active) | -26.3% (active) | -56.1% (active) | 3.14% (active) | 3.67% (active) |
| CN(C)c1ccc(-c2c(NC(C)(C)C)nc3c(OCCc4ccccc4)cccn23)cc1 | 42.3% | 24% | 12.4% | 1.49% (active) | 8.37% (active) | 13% | 6.85% (active) |
| CC(C)(C)Nc1nc2c(OCCc3ccccc3)cccn2c1-c1cccc(F)c1 | 11.8% | 2.41% (active) | 9.7% (active) | -13.4% (active) | -32.8% (active) | 4.84% (active) | 4.77% (active) |
| O=C(CSc1nnc(-c2ccc3nc(-c4ccc(Cl)cc4)[nH]c3c2)o1)Nc1ccc(C(=O)/C=C/c2ccc(Cl)cc2)cc1 | 99.6% | 99.9% | 103% | 55.2% | 77.8% | 116% | 99.3% |
| Clc1ccc2c(NCCCN3CCOCC3)c3oc4ccc(Cl)cc4c3nc2c1 | 81.3% | 69.6% | 27.5% | 22.2% | 23.4% | 10% | 48.4% |
| O=C(CSc1nc2sc3c(c2c(=O)n1-c1ccc(Cl)cc1)CCCC3)NNC(=O)Nc1cccc(C(F)(F)F)c1 | 54% | 24.5% | 22.1% | 16.7% | 5.54% (active) | 38.9% | 11% |
| c1ccc2c(NCCCN3CCOCC3)c3oc4ccccc4c3nc2c1 | 3.61% (active) | -11.9% (active) | -0.873% (active) | 0.0447% (active) | -20.1% (active) | -28% (active) | 2.04% (active) |
| COc1cc(-c2nc3ccc(-c4nnc(SCC(=O)Nc5ccc(C(C)=O)cc5)o4)cc3[nH]2)cc(OC)c1OC | 108% | 108% | 101% | 92.6% | 106% | 112% | 101% |
| C#Cc1nc(C2=C(C)C(O)/C(=N/O)C2)cs1 (stereo unspecified) | 111% | 95.6% | 123% | 68.5% | 100% | 117% | 42.9% |
| COc1ccc(/C=C2\SC(=Nc3cc(C)[nH]n3)NC2=O)cc1 | 90.5% | 92.4% | 97.1% | 85.5% | 97.2% | 99.8% | 89.8% |
| C/C(=N\NC(N)=O)c1c(O)sc(=O)[nH]c1=O | 95.3% | 104% | 97.5% | 93.4% | 91% | 110% | 100% |
| Nc1nc(N)c2c(n1)NC(c1ccc(F)cc1)CC(c1ccc(Nc3nc(NCCO)nc(Nc4ccc(Cl)cc4)n3)cc1)=N2 (stereo unspecified) | 42.7% | -71.4% (active) | -52.8% (active) | -66.5% (active) | -67.4% (active) | -80.4% (active) | -16.9% (active) |
| Clc1ccc2oc3c(NCCCn4ccnc4)c4ccccc4nc3c2c1 | 76.9% | 26.7% | 16.9% | 8.8% (active) | 11.2% | 55.2% | 30.9% |

| Compound | growth [1] | growth [2] | growth [3] | growth [4] | growth [5] | growth [6] | growth [7] |
| --- | --- | --- | --- | --- | --- | --- | --- |
| O=C(NNc1nc2cc(F)ccc2n2c(CN3CC4(COC4)C3)ccc12)c1cnccn1 | 36.4% | 35.2% | 27.1% | 13.6% | 22% | 57.3% | 23% |
| C#Cc1nc(C2=C(C)C(O)CC2)cs1 (stereo unspecified) | 119% | 105% | 121% | 85.1% | 111% | 115% | 63.9% |
| N#Cc1c(-c2ccc(Cl)cc2)nc2c(-c3ccccc3)c(Nc3ccccc3)nn2c1N | 94.4% | 58.7% | 40.6% | 47.9% | 20.7% | 90.7% | 60% |
| COc1ccc(-c2nc3ccc(-c4nnc(SCC(=O)Nc5ccc(C(=O)/C=C/c6ccccc6)cc5)o4)cc3[nH]2)cc1OC | 94.1% | 106% | 104% | 78.3% | 89.7% | 123% | 99% |
| O=C(N/N=C/c1ccc[nH]1)c1[nH]c2ccc(Br)cc2c1-c1ccccc1 | -12.5% (active) | 2.21% (active) | 22.8% | 3.98% (active) | 0.0164% (active) | 17.2% | 10.4% |
| OC1CCN(CCCOc2c3ccc(Cl)cc3nc3c2oc2ccccc23)CC1 | -2.71% (active) | -76.3% (active) | -19.8% (active) | -32.1% (active) | -34.9% (active) | -68% (active) | -16.1% (active) |
| Nc1c(C(=O)Nc2ccc(Cl)cc2)sc2nc(-c3cnccn3)cc(-c3cccs3)c12 | 65.3% | 77.5% | 66.3% | 55.3% | 41.6% | 104% | 80.2% |
| CCOC(=O)c1c(Nc2ccccc2)nn2c(N)c(C#N)c(-c3ccc(OC)cc3)nc12 | 52.6% | 79% | 94.7% | 70.3% | 77.8% | 92.5% | 83% |
| O=C1Nc2cc(Cl)ccc2/C1=C\c1ccc(OCc2ccc([N+](=O)[O-])cc2)cc1 | 77.5% | 80.2% | 76.8% | 61.3% | 68.2% | 82.8% | 64.6% |
| COC(=O)c1ccc(NC(=S)N2CCc3ccc([N+](=O)[O-])cc3C2)cc1O | 101% | 111% | 110% | 92.7% | 117% | 110% | 103% |
| CCOC(=O)c1c(Nc2ccccc2)nn2c(N)c(C#N)c(-c3ccc(Cl)cc3)nc12 | 96.7% | 70.3% | 65.8% | 65.2% | 59.9% | 83.5% | 64.1% |
| Cc1nc(-c2cc3ccccc3oc2=O)ccc1C(=O)/C=C/c1ccc(Cl)c(Cl)c1 | 108% | 103% | 101% | 86.3% | 103% | 107% | 103% |
| COc1ccc(C(=O)/C=C/c2ccc(OCc3ccc(C)cc3)c(OC)c2)cc1OC | 73.2% | 82.6% | 45.5% | 25.9% | 25.3% | 91.1% | 51.5% |
| CCCC(=O)NC(c1cccnc1)c1cc(C)c2cccnc2c1O (stereo unspecified) | 69.5% | 59.7% | 33.4% | 10.6% | 8.73% (active) | 64.1% | 38.4% |
| Cc1ccc(-c2nc(C(Cl)Cl)nc3cc(-c4ccccc4)nn23)cc1 | 53.6% | 16.1% | -40.3% (active) | 25.4% | 11.8% | -55.8% (active) | -6.93% (active) |
| Oc1c(Cl)cc(Cl)c2ccc(CN3CCCCC3)nc12 | 89.1% | 42.1% | 30.4% | 28.9% | 21.3% | 65% | 30.7% |

Source: PubChem BioAssay (NCI)
